In all, about 52,000 compounds went through this assay and about 4,300 (8.3%) were called active. Rule as the data show it: active = survival mostly below about 52% (no sharp cut-off); inactive = mostly above about 56%. Shown is part of a subset that was picked to be rich in actives.
The molecules below were run on DeltatarO mutant (assay: growth inhibition of S. aureus wild type versus tarO mutant, primary screen, teichoic acid synthesis inhibitors, RN4220, OD600 (AID 463173)). Settings: OD600, 18 h, hits give low values, screened at 18.75 µg/mL (by protocol).
For `COC(=O)c1cc2oc(C)cc2n1Cc1ccccc1Cl`, the survival was -8% (active).
With `COc1ccc(C)cc1NC(=O)N1CC(C)Sc2ccccc21` (stereo unspecified) the survival was 55% (inactive).
`Cc1ccc(-c2nc3sc(CCNS(=O)(=O)c4cc(F)ccc4F)c(C)n3n2)cc1` was tested, and the survival was -2% (active).
With `COC(=O)c1ccc(Cn2c(SCc3ccc(F)cc3)nc3ccncc32)cc1` the survival was 54% (inactive).
`CCc1ccccc1NC(=O)C(Cc1cccc(OC)c1)c1nn[nH]n1` (stereo unspecified) was tested, and the survival was 54% (inactive).
With `c1ccc(-c2cnnn2-c2ccccc2)cc1` the survival was 87% (inactive).
With `Cc1cccc(OCCSc2nc3ccc(NC(=O)COc4ccccc4)cc3s2)c1` the survival was 78% (inactive).
With `CCCSCCCNC(=O)C1CCN(c2nc3ccccc3nc2C(F)(F)F)CC1` the survival was 0% (active).
For `Cc1cc(C)cc(N2CC(c3nc(-c4cccc(Cl)c4)no3)CC2=O)c1` (stereo unspecified), the survival was 37% (active).
With `Cc1ccc(CN2CCSc3ccc(C(=O)N4CCN(c5ccc(Cl)cc5)CC4)cc32)cc1` the survival was 72% (inactive).
`CCc1c(C)nc(SCC(=O)N2CCN(c3ccccc3OC)CC2)[nH]c1=O` was tested, and the survival was 77% (inactive).
In the case of `COc1ccc(-c2cc(C(F)(F)F)nc(SCCC(=O)Nc3ccc(OC)c(OC)c3)n2)cc1`, the survival is reported as 40% (active).
With `COc1ccc(OC)c(CNC(=O)Cc2ccc(NC(=O)N3CCCCc4ccccc43)cc2)c1` the survival was 99% (inactive).
In the case of `CCOCCCNC(=O)c1ccc(-n2c(-c3ccccc3)cc3c2CCCCC3)cc1`, the survival is reported as 49% (inactive).
For `Cc1ccc2nc(/C(C#N)=C/c3ccc(-c4cccc(Cl)c4)o3)[nH]c2c1`, the survival was 6% (active).
`CCc1ccc(CNC(=O)c2cc3cc(S(=O)(=O)N4CCCCC4)ccc3n2C)cc1` was tested, and the survival was 60% (inactive).
For `Cc1occc1C(=O)NN=C1c2ccccc2-c2ccccc21`, the survival was 69% (inactive).
With `Cc1ccc(-c2ccc(CCC(=O)O)n2-c2ccc(C(C)C)cc2)cc1` the survival was 44% (inactive).
`Cc1ccc(-n2ncc3c(N4CCN(C)CC4)ncnc32)cc1Cl` was tested, and the survival was 96% (inactive).
With `CCOC(=O)c1c(C)n(-c2ccccc2)c2ccc(OC(=O)c3ccccc3NC(=O)C(C)(C)C)cc12` the survival was 55% (inactive).
In the case of `CCCN(CCC)CC(O)Cn1cc(/C=C/C(=O)c2ccc(OCC)cc2)c2ccccc21` (stereo unspecified), the survival is reported as 11% (active).
In the case of `CN(C)c1ccc(NC(=O)CSc2nc(-c3ccco3)cc(C(F)(F)F)n2)cc1`, the survival is reported as 65% (inactive).
`Cc1ccc(CNC(=O)c2ccc(-c3nc(CN4CCc5ccccc54)c(C)o3)cc2)cc1` was tested, and the survival was 84% (inactive).
In the case of `CCCN(Cc1cccs1)C(=O)Nc1ccc(F)c(Cl)c1`, the survival is reported as 58% (inactive).
For `O=C(CSc1oc(-c2ccco2)nc1S(=O)(=O)c1ccc(Cl)cc1)c1ccc(Cl)cc1`, the survival was 80% (inactive).
For `Cc1ccc(C(=O)CC2(O)C(=O)N(Cc3ccccc3)c3ccccc32)c(C)c1` (stereo unspecified), the survival was 41% (active).
With `CCOc1ccc(-c2ncccc2O)cc1` the survival was 105% (inactive).
With `COc1ccc(CNC(=O)CC(c2ccc(OC)c(OC)c2)N2Cc3ccccc3C2=O)cc1` (stereo unspecified) the survival was 87% (inactive).
In the case of `CCOC(=O)c1cccc(NC(=O)N2CC=C(c3c[nH]c4ccccc34)CC2)c1`, the survival is reported as 83% (inactive).
For `CCc1ccccc1NC(=O)Cn1c(=O)ccc2cc(S(=O)(=O)N3CCC(C)CC3)ccc21`, the survival was 92% (inactive).
For `COc1ccccc1N1CCN(C(=O)CCS(=O)(=O)c2cc(Br)cc3c2N(C(C)=O)CC3)CC1`, the survival was 53% (inactive).
With `COc1ccc(OCC(=O)N(Cc2ccc(C)o2)C2CCS(=O)(=O)C2)cc1` (stereo unspecified) the survival was 85% (inactive).
In the case of `Cc1cc(C)c2oc(C(=O)Nc3c(C(=O)Nc4ccccc4)oc4ccccc34)cc(=O)c2c1`, the survival is reported as 51% (active).
With `COc1cc(OC)c(OC)cc1CN1CCc2nc(N3CCN(c4ccccc4F)CC3)ncc2C1` the survival was 72% (inactive).
For `CC(C)CCNC(=O)C(=O)Nc1c2c(nn1-c1ccccc1)CS(=O)(=O)C2`, the survival was 77% (inactive).
In the case of `Cc1cccc(C)c1NC(=O)Cn1cc(C(=O)C2CC2)c2ccccc21`, the survival is reported as 67% (inactive).
In the case of `CS(=O)(=O)N(CC(=O)Nc1cccnc1)c1ccc(Cl)cc1`, the survival is reported as 91% (inactive).
For `CCOC(=O)Cc1c(C)nc2cc(-c3ccc(C(C)(C)C)cc3)nn2c1C`, the survival was -4% (active).
For `Cc1ccc(C(=O)Nc2ccccc2)cc1S(=O)(=O)Nc1ccccc1`, the survival was 46% (active).
In the case of `Cc1ccc2nc(NS(=O)(=O)c3ccc(Cl)cc3)c(Nc3ccc(C(=O)O)cc3)nc2c1`, the survival is reported as 109% (inactive).
With `CCOc1ccc(N2CC(NC(=O)c3ccc(S(=O)(=O)N4CCCC4)cc3)CC2=O)cc1` (stereo unspecified) the survival was 87% (inactive).
In the case of `O=C(CCS(=O)(=O)c1cccc2nonc12)Nc1cccc(F)c1`, the survival is reported as 67% (inactive).
For `N#Cc1ccc(-c2cccs2)nc1SCC(=O)Nc1cccc(C(F)(F)F)c1`, the survival was 48% (inactive).
For `Cc1ccccc1CNC(=O)c1nn(-c2ccccc2F)nc1CO`, the survival was 85% (inactive).
`CCCCOc1ccc(C(=O)Nc2ccc3oc(-c4cccnc4)nc3c2)cc1` was tested, and the survival was 69% (inactive).
In the case of `Cc1oc2c(C)c3oc(=O)c(CCC(=O)N4CCCCC4)c(C)c3cc2c1C`, the survival is reported as 89% (inactive).
